# In PubChem BioAssay:
# Active and inactive are the calls of the source.
# Tests used:
# [1] = E. coli DRC41 culture turbidity changes, primary screen, E. coli filamentation inducer project, strain DRC41, OD650, 48 h (AID 1152);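 note: E. coli MC1000 strain DRC41 lacking acrAB efflux pump and sulA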; settings: E. coli DRC41 (acrAB sulA), higher = more signal, called active from +8 up or from −8 down
# [2] = small-molecule binders of probe aLefty1, primary screen, biochemical, small-molecule microarray, 635/667 nm fluorescence (AID 1153); settings: higher = more signal;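 note: score merges spot fluorescence with signal-to-noise ratio from the scanned slide images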
# [3] = PSAC antagonists in infected red cells, primary screen, cell-based, P. falciparum Indochina, OD700, 1 h (AID 1154); settings: P. falciparum Indochina infected RBC osmotic lysis, higher = more signal, called active from +8 up or from −8 down
# [4] = PSAC antagonists in infected red cells, primary screen, cell-based, P. falciparum Indochina, OD700, 2 h (AID 1155);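 note: lysis reports solute entry through the parasite surface anion channel PSAC; channel blockers reduce lysis of infected cells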; settings: P. falciparum Indochina infected erythrocytes, osmotic lysis OD700; higher = more signal, called active from +8 up or from −8 down
# [5] = osmotic lysis modulators in infected erythrocytes, primary screen, PSAC antagonist project, cell-based, P. falciparum Indochina, OD700, 3 h (AID 1156); settings: higher = more signal, called active from +8 up or from −8 down
# [6] = PSAC antagonists in infected red cells, primary screen, cell-based, P. falciparum Indochina, OD700, 18 h (AID 1157); settings: P. falciparum Indochina infected erythrocytes, osmotic lysis OD700, 18 h; higher = more signal, called active from +8 up or from −8 down
# [7] = modulators of S6 phosphorylation in cells, primary screen, cell-based, A549, cytoblot, luminescence, serum-stimulated (AID 1158); settings: A549 phospho-S6 cytoblot, 5 h, higher = more signal;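 note: serum-stimulated A549 lung adenocarcinoma cells; signal is phosphorylated S6 detected by cytoblot immunostaining with HRP secondary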
# [8] = target: NADPH oxidase 2 (Homo sapiens) (UniProt P04839); assay: NOX2-dependent H2O2 signal modulators, primary screen, NOX inhibitor project, cell-based, HEK293-NOX2, PMA-stimulated, Amplex Red fluorescence (AID 1159); settings: 45 min, higher = more signal, called active from +8 up or from −8 down; note: test concentration not given here
# [9] = target: NADPH oxidase 4 (Homo sapiens) (UniProt Q9NPH5); assay: NOX4-dependent H2O2 signal modulators, primary screen, NOX inhibitor project, cell-based, HEK293-NOX4, tetracycline-induced, Amplex Red fluorescence (AID 1160); settings: 45 min, higher = more signal, called active from +8 up or from −8 down
# [10] = target: NADPH oxidase 5 (Homo sapiens) (UniProt Q96PH1); assay: NOX5-dependent H2O2 signal modulators, primary screen, NOX inhibitor project, cell-based, HEK293-NOX5, Amplex Red fluorescence (AID 1161); settings: HEK293-NOX5, ionomycin, 45 min, higher = more signal
# Sequence of NADPH oxidase 5 (Homo sapiens) (Q96PH1 whole entry, looked up): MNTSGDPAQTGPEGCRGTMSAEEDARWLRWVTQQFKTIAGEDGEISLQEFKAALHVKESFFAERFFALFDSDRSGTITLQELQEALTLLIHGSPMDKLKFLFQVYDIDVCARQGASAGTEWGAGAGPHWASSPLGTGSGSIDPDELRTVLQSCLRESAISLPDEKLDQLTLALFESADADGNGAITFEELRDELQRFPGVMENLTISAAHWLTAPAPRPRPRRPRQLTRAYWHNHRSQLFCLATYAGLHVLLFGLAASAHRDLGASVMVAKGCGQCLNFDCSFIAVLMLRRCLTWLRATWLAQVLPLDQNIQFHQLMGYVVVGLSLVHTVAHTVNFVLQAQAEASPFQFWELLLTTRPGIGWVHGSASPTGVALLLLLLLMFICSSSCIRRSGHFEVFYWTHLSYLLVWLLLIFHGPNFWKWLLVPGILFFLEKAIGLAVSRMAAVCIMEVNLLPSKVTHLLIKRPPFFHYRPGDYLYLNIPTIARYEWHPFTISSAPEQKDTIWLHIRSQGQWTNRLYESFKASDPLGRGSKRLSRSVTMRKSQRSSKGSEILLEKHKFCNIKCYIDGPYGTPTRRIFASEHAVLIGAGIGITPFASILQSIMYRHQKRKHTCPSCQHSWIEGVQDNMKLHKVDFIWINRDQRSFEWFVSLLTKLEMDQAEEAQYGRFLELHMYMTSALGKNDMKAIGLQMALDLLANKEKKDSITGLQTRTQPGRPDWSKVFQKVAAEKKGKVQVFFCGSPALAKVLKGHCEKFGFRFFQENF
# Sequence of NADPH oxidase 2 (Homo sapiens) (P04839 whole entry, looked up): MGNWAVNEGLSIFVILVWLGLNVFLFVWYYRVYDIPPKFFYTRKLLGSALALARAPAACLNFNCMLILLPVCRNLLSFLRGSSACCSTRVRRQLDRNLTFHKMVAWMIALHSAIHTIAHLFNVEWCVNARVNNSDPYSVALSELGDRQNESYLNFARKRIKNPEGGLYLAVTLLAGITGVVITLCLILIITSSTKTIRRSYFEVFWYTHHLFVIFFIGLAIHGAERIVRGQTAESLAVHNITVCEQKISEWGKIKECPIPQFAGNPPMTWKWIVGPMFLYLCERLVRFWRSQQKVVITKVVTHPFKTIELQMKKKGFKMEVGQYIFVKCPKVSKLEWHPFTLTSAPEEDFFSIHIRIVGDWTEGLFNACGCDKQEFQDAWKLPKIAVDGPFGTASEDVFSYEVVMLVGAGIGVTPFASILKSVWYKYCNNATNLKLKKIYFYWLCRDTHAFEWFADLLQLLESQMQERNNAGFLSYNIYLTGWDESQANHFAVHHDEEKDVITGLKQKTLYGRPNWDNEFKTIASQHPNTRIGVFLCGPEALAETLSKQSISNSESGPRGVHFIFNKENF
# Sequence of NADPH oxidase 4 (Homo sapiens) (Q9NPH5 whole entry, looked up): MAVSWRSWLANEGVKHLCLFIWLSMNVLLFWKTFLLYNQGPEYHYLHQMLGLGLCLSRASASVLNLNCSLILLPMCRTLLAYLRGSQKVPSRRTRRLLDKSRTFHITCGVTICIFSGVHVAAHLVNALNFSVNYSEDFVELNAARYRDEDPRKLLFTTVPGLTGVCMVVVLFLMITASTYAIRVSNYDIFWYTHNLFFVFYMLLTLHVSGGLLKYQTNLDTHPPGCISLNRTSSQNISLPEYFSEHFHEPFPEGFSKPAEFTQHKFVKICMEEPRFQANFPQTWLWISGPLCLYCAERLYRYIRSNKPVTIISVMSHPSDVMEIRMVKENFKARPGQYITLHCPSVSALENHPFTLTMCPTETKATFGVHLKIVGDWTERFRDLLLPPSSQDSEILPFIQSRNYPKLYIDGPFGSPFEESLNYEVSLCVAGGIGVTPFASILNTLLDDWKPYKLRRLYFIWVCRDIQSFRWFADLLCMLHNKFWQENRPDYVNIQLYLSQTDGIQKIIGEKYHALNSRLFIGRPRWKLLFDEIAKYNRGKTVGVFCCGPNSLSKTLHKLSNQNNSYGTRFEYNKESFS
SMILES,z-score [1],composite z-score [2],z-score [3],z-score [4],z-score [5],z-score [6],z-score [7],z-score [8],z-score [9],z-score [10]
C=C(CCCC)/C(=C/C[C@@H](OC(C)=O)c1ccccc1OCCO)c1cc(C(=O)OC)ccc1OC,0.725 (inactive),-0.239,27.1 (active),11.2 (active),2.14 (inactive),1.71 (inactive),-0.733,1.27 (inactive),0.282 (inactive),-1.36
O=C1O[C@@H](c2ccccc2)[C@@H](c2ccccc2)N2[C@@H](c3ccc(OCCO)cc3)[C@]3(C(=O)Nc4ccc(C#CCCO)cc43)[C@@H](C(=O)NC[C@H](O)c3ccccc3)[C@H]12,0.591 (inactive),0.708,3.19 (inactive),1.4 (inactive),1.53 (inactive),0.688 (inactive),0.136,2.21 (inactive),1.71 (inactive),0.235
Cc1ccc(S[C@]2(C(=O)NCC(C)C)CC(=O)N(Cc3cc(C(F)(F)F)cc(C(F)(F)F)c3)[C@@H]2c2ccc(CO)cc2)cc1,-0.687 (inactive),0.2,1.3 (inactive),0.596 (inactive),0.664 (inactive),0.13 (inactive),-0.0958,1.73 (inactive),0.823 (inactive),-0.188
CC(C)[Si](C#C[Si](C(C)C)(C(C)C)C(C)C)(O[C@H](C)c1cn(Cc2ccccc2)nn1)C(C)C,1.82 (inactive),0.0509,-0.0395 (inactive),0.0422 (inactive),-0.915 (inactive),0.0635 (inactive),-0.217,0.667 (inactive),-0.748 (inactive),-2.82
C=CCC(OC(C)=O)[C@@H]1[C@@H](N(Cc2ccc(-c3ccccc3)cc2)C(=O)Cc2ccc(F)cc2)c2cc(OCCCO)ccc2N1C(=O)c1ccc2ccccc2c1 (stereo not given in full),0.185 (inactive),0.193,-0.0408 (inactive),0.345 (inactive),-0.348 (inactive),0.703 (inactive),-0.0772,0.719 (inactive),0.587 (inactive),1.82
COc1ccc(CCNC(=O)[C@@]2(C)c3ccccc3C(=O)N(c3ccc(C)cn3)[C@H]2c2ccc(CO)cc2)cc1,-0.246 (inactive),-0.0378,2.01 (inactive),-0.1 (inactive),0.825 (inactive),0.156 (inactive),-0.0316,-0.911 (inactive),-0.78 (inactive),-1.81
COC(=O)[C@@]1(Cc2ccccc2)[C@H]2c3cc(C(=O)N(C)C)n(CCc4c[nH]c5ccc(O)cc45)c3C[C@H]2CN1C(=O)c1ccccc1,0.263 (inactive),-0.0831,7.05 (inactive),-0.38 (inactive),0.102 (inactive),-1.32 (inactive),1.82,-2.52 (inactive),-7 (inactive),-2.41
CCN(CC)c1ccc(N2CC=CC34O[C@@H]5C=CCOC(=O)[C@@H]5[C@H]3C(=O)N(CCCCCCO)[C@@H]4C2=O)cc1 (stereo not given in full),2.74 (inactive),0.176,2.21 (inactive),0.184 (inactive),0.404 (inactive),-0.313 (inactive),0.411,-0.262 (inactive),0.301 (inactive),1.17
O=C(NCCN1CCOCC1)[C@@H]1c2ccccc2C(=O)N(Cc2cc(C(F)(F)F)cc(C(F)(F)F)c2)[C@H]1c1ccc(CO)cc1,-0.0112 (inactive),0.0479,2.81 (inactive),1.44 (inactive),0.591 (inactive),0.526 (inactive),-0.474,-0.0635 (inactive),0.271 (inactive),2.36
COCCOC(=O)N1C(=O)[C@@]2(c3ccccc31)[C@H](C(=O)N1CCCCCCC1)[C@H]1C(=O)O[C@H](c3ccccc3)[C@H](c3ccccc3)N1[C@@H]2c1ccc(OCCO)cc1,-0.448 (inactive),3.13,8.64 (active),1.89 (inactive),1.31 (inactive),0.976 (inactive),0.213,-0.0367 (inactive),0.867 (inactive),1.53
COC(=O)C(CC#Cc1ccc2c(c1)[C@]1(C(=O)N2)[C@H](c2ccccc2OCCO)N2[C@H](c3ccccc3)[C@H](c3ccccc3)OC(=O)[C@H]2[C@@H]1C(N)=O)C(=O)OC,0.793 (inactive),1.81,7.57 (inactive),2.02 (inactive),1.44 (inactive),1.2 (inactive),-0.0528,2.12 (inactive),0.696 (inactive),1.51
CCOC(=O)C1=C[C@@H](C(C)C)N(S(=O)(=O)c2ccc(C)cc2)[C@H]1c1ccccc1F,-1.02 (inactive),0.389,0.21 (inactive),0.668 (inactive),-0.422 (inactive),0.587 (inactive),-0.851,0.173 (inactive),-0.957 (inactive),1.06
COCCCNC(=O)[C@@]1(Sc2ccc(C)cc2)CC(=O)N(Cc2ccccc2Cl)[C@@H]1c1ccc(CO)cc1,0.864 (inactive),-0.0011,0.38 (inactive),-0.91 (inactive),0.712 (inactive),-1.83 (inactive),2.14,-2.58 (inactive),-1.22 (inactive),-2.91
O=C1C2C=CC(C(O)c3ccc(-c4ccccc4)s3)N(Nc3ccccc3)C2C(=O)N1c1ccccc1 (stereo not given),-0.517 (inactive),0.591,8.45 (active),2.11 (inactive),0.214 (inactive),1.1 (inactive),-0.505,-0.986 (inactive),-3.23 (inactive),-0.493
C[N+](C)(C)CCCCCCNC(=O)[C@H]1C[C@H]2C(=O)N[C@@H](Cc3ccccc3)C(=O)N2[C@H]1c1cccc(OCCO)c1,0.123 (inactive),0.222,10.3 (active),1.48 (inactive),-1.42 (inactive),0.719 (inactive),-0.62,1.78 (inactive),0.576 (inactive),1.13
